Reference: PubChem BioAssay (NCI)
About 83,000 compounds went through this panel and 20% of them were active in at least one assay; those are over-represented in the sample as a whole.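 Values shown are percent growth following 48 h exposure of cells in 96-well plates to a single concentration of compound; below 10 was considered active.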 Activity calls are given as the source filed them.

These compounds were tested on NCI-H226 lung (assay: NCI-60 one-dose screen, 48 h (100 = growth as untreated, 0 = no growth, -100 = all killed)). Conditions: 10 µM.

SMILES	growth
COc1ccc(N2N=C(c3ccc4c(c3)OCCO4)CC2c2cccc(NC(=O)CCCNS(=O)(=O)c3ccc(F)cc3)c2)cc1 (configuration not stated)	74.5% (inactive)
COc1cc(/C=N/NC(=O)c2ccc3nc(-c4ccc(Cl)cc4)[nH]c3c2)cc(OC)c1OC	-50.5% (active)
O=C(N=Nc1c(O)[nH]c2ccc(Br)cc12)c1ccc2nc(-c3ccccc3)[nH]c2c1	-47.9% (active)
COc1ccccc1[C@H]1C(C(=O)c2ccc(Cl)cc2)C2(N[C@@H]1c1ccccc1)C(=O)Nc1ccc(Cl)cc12 (some centres not stated)	4.06% (active)
O=c1cc(-c2ccccc2)oc2cc(OCCCNCc3ccccc3)cc(O)c12	46.4% (inactive)
O=C1Nc2cc(-c3ccc(NC(=O)c4cccs4)cc3)ccc2/C1=C/c1ccc[nH]1	40.4% (inactive)
O=C(c1ccc(O)cc1)C1[C@H](c2ccc(Br)cc2)[C@@H](c2ccccc2)NC12C(=O)Nc1ccccc12 (some centres not stated)	43.5% (inactive)
C=C1CCC2C3(C)COC(c4ccccc4F)OC3CCC2(C)C1C/C=C1/C(=O)OCC1O (configuration not stated)	-25.6% (active)
C=C1CCC2C3(C)COC(c4c(F)cccc4F)OC3CCC2(C)C1C/C=C1/C(=O)OCC1O (configuration not stated)	-11.2% (active)
COc1cccc(/C=C2\N=C(C)N(CCc3ccc(S(N)(=O)=O)cc3)C2=O)c1	104% (inactive)
C=C1CCC2C3(C)COC(c4cccc(F)c4)OC3CCC2(C)C1CC(O)C1=CCOC1=O (configuration not stated)	73.1% (inactive)
Cn1cc(-c2cc(N)n3nc(-c4c[nH]c5ccc(Br)cc45)cc3n2)c2cccnc21	-71.2% (active)
C=C1CCC2C3(C)COC(c4c(F)cccc4F)OC3CCC2(C)C1CC(O)C1=CCOC1=O (configuration not stated)	79.3% (inactive)
Brc1ccc(/C=C/c2n(Cc3ccc4ccccc4c3)c3ccccc3[n+]2Cc2ccc3ccccc3c2)cc1	-85% (active)
O=C(Nc1ccc(I)cc1)Nc1nc2ccc([N+](=O)[O-])cc2s1	-74.2% (active)
O=C(N/N=C/c1ccc(B(O)O)o1)c1[nH]c2ccc(Br)cc2c1-c1ccccc1	38.2% (inactive)
CONC[C@]1(C)C=C2C(=O)[C@](C)(O)C3(CC3)C(C)=C2[C@H]1O	-26.7% (active)
O=C(Nc1cccc(-c2cn(-c3ccc4oc(=O)ccc4c3)nn2)c1)Nc1cc(C(F)(F)F)cc(C(F)(F)F)c1	33.4% (inactive)
CCCCCCCCCCCCCCCCCCCC(=O)NCCc1c[nH]c2ccc(OC(=O)CCCC(=O)OCCOOCCOOCCOOCCOOCCOOCCOOCCOOCCOOCCOOCCOOCCOOCCOC)cc12	52.9% (inactive)

SMILES	growth
COc1ccc(/C(C)=N/N=C2C(=O)N(C)c3ccc(Br)cc32)cc1S(N)(=O)=O	43.6% (inactive)
N#Cc1c(NC(=O)c2ccc(C(F)(F)F)cc2C(F)(F)F)sc2c1CCC(=O)C2	-7.56% (active)
CNCc1cccc2c1OCCCCCC[C@@](C)(O)CC1(CC1)S(=O)(=O)c1ccc(cc1)-c1cnc(N)c(n1)C(=O)N2	-75.7% (active)
COc1cc(OC(F)(F)F)ccc1C(=O)Nc1sc2c(c1C#N)CCC(=O)C2	87.9% (inactive)
Nc1n[nH]c2cccc(C#Cc3cccc(NC(=O)Nc4cc(C(F)(F)F)cc(C(F)(F)F)c4)c3)c12	-52.6% (active)
N#Cc1c(-c2ccc(F)cc2)nc(SCc2ccc([N+](=O)[O-])cc2)nc1N1CCOCC1	23.8% (inactive)
CC1=N/C(=C\c2ccc(N(C)C)cc2)C(=O)N1CCc1ccc(S(N)(=O)=O)cc1	98.3% (inactive)
CN(CCF)c1ccc(/C=C/C(=O)c2ccc(N)cc2O)cc1	93.8% (inactive)
O=C(c1ccc(Cl)cc1)C1[C@H](c2ccccc2Br)[C@@H](c2ccccc2)NC12C(=O)Nc1ccccc12 (some centres not stated)	21.9% (inactive)
O=C(Nc1cc(Cl)cc(Cl)c1)Nc1cc(Cl)cc(Cl)c1	-37.8% (active)
O=C(c1ccc(O)cc1)C1[C@H](c2ccc(Br)cc2)[C@@H](c2ccccc2)NC12C(=O)Nc1ccc(Br)cc12 (some centres not stated)	-34.5% (active)
COc1ccccc1[C@H]1C(C(=O)c2ccc(O)cc2)C2(N[C@@H]1c1ccccc1)C(=O)Nc1ccc(Br)cc12 (some centres not stated)	48.1% (inactive)
CN1CCN(c2ccc(C(=O)/C=C/c3ccc(C#N)cc3)cc2)CC1	80.7% (inactive)
CC(C)(C)Nc1nc2cc(Cl)c(Cl)cc2nc1S(C)(=O)=O	-83% (active)
COc1cc(/C=C/C(=O)c2cc(OC)c(OC)c(OC)c2)ccc1Oc1nc(Nc2ccc(F)cc2)nc(N(C)C)n1	17.9% (inactive)
C=C1CCC2C3(C)COC(c4cc(F)cc(F)c4)OC3CCC2(C)C1C/C=C1/C(=O)OCC1O (configuration not stated)	-20.9% (active)
Cc1cc(C(F)(F)F)ccc1C(=O)Nc1sc2c(c1C#N)CCC(=O)C2	-13% (active)
N#Cc1c(Cl)nc(SCc2ccc(F)cc2)nc1-c1ccc(F)cc1	71.3% (inactive)
